The supplement of paper PMC6555819

These sequences were tested on FXR:RXRa (NR concentration 270 nM, RXRa partner concentration 90 nM) (assay: PBM binding z-score (relative to random genomic background probes); higher = stronger binding; sequences stand for … in GC…GCGATTGACAGCGTAGAATGAAGG).
Outline: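 Custom Agilent 4×180K protein-binding microarrays carried double-stranded probes, each with a 34-nt variable region. These regions held direct-repeat seeds, single-nucleotide variants, half-site ablations and random human genomic background sequences. Ligand-free nuclear receptor dimers were incubated on the arrays for 1 h, antibodies against each partner (one per run) detected binding, and scanned fluorescence was regression-normalized. Binding z-scores take the random background probes as reference.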
Sequence CTCCAAAGGTCGTGCTCAGGTGAGTATACCAAAC has a PBM binding z-score of 5.95.
TAGCCAAGGTCATGGGCCAGTATACCACGCGAAC was tested, and the PBM binding z-score was 7.33.
CGAACTACGTCAGAACAGGACAGTGAAGGATGAT was tested, and the PBM binding z-score was -0.457.
In the case of ATATGTTGGTTATCGGGTCATTCAGTTTGCGCAT, the PBM binding z-score is reported as 2.39.
ACAGACAGGTTATGAAGGTAACTCAGGCTATCAT showed a PBM binding z-score of 0.409.
For CCGACTGGGGCAGAAAGGATACCATACCATCCGG, the PBM binding z-score was -0.81.
TCACGGAGGACACGAAAGGTCAGAGCTCGACATC was tested, and the PBM binding z-score was 3.04.
Work on TGTCAAAGTTCAAAGGCAACGTAAGTATCCACAC yielded a PBM binding z-score of 6.68.
With CCTCGCAGGCCAATCTGGGTCACTCAAGGCTTGA the PBM binding z-score was 0.68.
Sequence GCGACTGGGGCATCAGCAGGTTACCATTACTTAA has a PBM binding z-score of -0.552.
Work on TAGCCTAGGTCATGGGCCAGTATCCCACGCGAAC yielded a PBM binding z-score of 4.49.
TCATATAGGTAAAAGGTGAAATTCGGTGTGGTAA gave a PBM binding z-score of 2.42.
CCTATTAGATGACCATAAGGGCAACCGAAGCTCG gave a PBM binding z-score of 0.824.
AGAACGAGGGCACGCTGAGTTGGTAGCAGAGTAG was tested, and the PBM binding z-score was 0.682.
In the case of AGCACGAGGGCAATGAGTTGATAGCACGGGTGGC, the PBM binding z-score is reported as 0.125.
With CCGACTGGGGCATAAAGTTACCATAAGCCAGCCC the PBM binding z-score was -0.335.
CGAACTAGGTCATCCAGGACAGTAAATACATTGA gave a PBM binding z-score of 4.22.
In the case of ATCTCTAGGTGAAGATAGTTCAGTGAATGCAAAT, the PBM binding z-score is reported as 0.203.
ACTATTAGTTGACTTGGGGCAACCGATACGACGC was tested, and the PBM binding z-score was 0.435.
In the case of TAGCTTAGGTCATTGGGCCAGTATAGTACGCATC, the PBM binding z-score is reported as 4.59.
AGAATGCGGTTATTAAGATCAGGGAATTGCGGTC showed a PBM binding z-score of -0.258.
With TCTTGTAGATAAGCAGGTTAAGAAAGCTGGCCAA the PBM binding z-score was 0.562.
